This note sets out measurements from the supplement of paper PMC10723795.

± gives the standard deviation of the averaged measurements.

For one experiment, the system named is DLD1. In words: nucleolar normality score relative to DMSO (fraction of DMSO control); RPE1 is a non-cancer human cell line; higher = more normal nucleoli (less nucleolar stress). The procedure:
(§1)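 Selected screen hits were validated in hTERT lines (BJ5TA, CHON-002, RPE1) and cancer lines (DLD1, HCT116). Cells were immunostained for nucleolin and UBF and the nucleolar normality score was measured per field of view, with 4 fields per drug. Scores are normalized to each cell line's own DMSO control. Dose and time are not stated for this panel.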

The next experiment relates to HCT116. The experiment is described as above. The procedure: as §1

Turning to `CC(C)C[C@H](NC(=O)[C@H](CCc1ccccc1)NC(=O)CN1CCOCC1)C(=O)N[C@@H](Cc1ccccc1)C(=O)N[C@@H](CC(C)C)C(=O)[C@@]1(C)CO1` [Carfilzomib], the nucleolar normality score in the experiment with DLD1 amounted to 0.436 ± 0.059; with HCT116 it was 0.574 ± 0.063.
For `Cc1cnc(CNC(=O)c2c(=O)c3ccc(N4CCCN(C)CC4)nc3n3c2sc2ccccc23)cn1` the same measures were 0.224 ± 0.045 and 0.404 ± 0.19.
Consider `CC(C)c1cc(C(=O)N2Cc3ccc(CN4CCN(C)CC4)cc3C2)c(O)cc1O` [Onalespib], for which the values for the nucleolar normality score in the experiment with DLD1 and with HCT116 were 0.363 ± 0.023 and 0.434 ± 0.027, respectively.
For `CC(C)n1nc(-c2ccc3oc(N)nc3c2)c2c(N)ncnc21` [Sapanisertib] the same measures were 0.398 ± 0.035 and 0.549 ± 0.021.
As for `CCc1cnn2c(NCc3ccc[n+]([O-])c3)cc(N3CCCC[C@H]3CCO)nc12` [Dinaciclib], the nucleolar normality score with DLD1 was determined as 0.442 ± 0.09; in the experiment on HCT116, 0.428 ± 0.052.
For the compound `CN(C)CCNC(=O)c1cccn2c(=O)c3cc4ccccc4cc3nc12`, the figures for the nucleolar normality score in the experiment on DLD1 and in the experiment with HCT116 were 0.173 ± 0.037 and 0.202 ± 0.013, respectively.
For `COc1cccc2c1C(=O)c1c(O)c3c(c(O)c1C2=O)C[C@@](O)(C(=O)CO)C[C@@H]3O[C@H]1C[C@H](N)[C@H](O)[C@H](C)O1` [Doxorubicin] the same measures were 0.36 ± 0.056 and 0.253 ± 0.036.
For `CC(C)c1c2cc(-c3ccnc(NC4CCC(NC5CCOCC5)CC4)n3)ccc2nn1C` (centres undefined) the same measures were 0.509 ± 0.046 and 0.507 ± 0.016.
For `Cc1nc(-c2cn3c(n2)-c2ccc(-c4cnn(C(C)(C)C(N)=O)c4)cc2OCC3)n(C(C)C)n1` [Taselisib] the same measures were 0.485 ± 0.067 and 0.588 ± 0.052.
In the case of `CN1CC[C@H](c2c(O)cc(O)c3c(=O)cc(-c4ccccc4Cl)oc23)[C@H](O)C1` [Flavopiridol], the nucleolar normality score with DLD1 was determined as 0.432 ± 0.076; with HCT116, 0.452 ± 0.057.
For `COC[C@H](NC(=O)c1cnc(C)s1)C(=O)N[C@@H](COC)C(=O)N[C@@H](Cc1ccccc1)C(=O)[C@@]1(C)CO1` [Oprozomib] the same measures were 0.471 ± 0.054 and 0.658 ± 0.046.
The corresponding values for `C=CCNC1=C2C[C@@H](C)C[C@H](OC)[C@H](O)[C@@H](C)/C=C(\C)[C@H](OC(N)=O)[C@@H](OC)/C=C\C=C(/C)C(=O)NC(=CC1=O)C2=O` are 0.436 ± 0.052 and 0.462 ± 0.027.
